# From PubChem BioAssay (EPA / NIEHS)
# “And” between values parts separate entries of the source, which are not always exact repeats. Identical values can stand only once. Results filed as inconclusive are left out. Some compounds were tested as several samples or in several runs, with calls that do not always agree. The source made the active and inactive calls. The calls were made as follows: active = hit-call score of the fitted dose curve at least 0.9, where 1 is the maximum; inconclusive = response in the unintended direction; inactive = score below 0.9.
# How the values were obtained:
# [1] = target: Estrogen receptor (Homo sapiens) + Estrogen receptor beta (Homo sapiens) (UniProt P03372+Q92731); test: OT_ER_ERaERb_1440: Odyssey Thera (OT) 24-hour HEK293T Protein-Complementation Assay for Estrogen Receptor-alpha/-beta Homodimer (AID 2283356);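 also: heteromer of ER alpha and ER beta binding domains; hits raise reporter fluorescence and both agonists and antagonists give an increase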
# Estrogen receptor (Homo sapiens) + Estrogen receptor beta (Homo sapiens), sequence (P03372 whole entry, looked up, the tested form may be a part): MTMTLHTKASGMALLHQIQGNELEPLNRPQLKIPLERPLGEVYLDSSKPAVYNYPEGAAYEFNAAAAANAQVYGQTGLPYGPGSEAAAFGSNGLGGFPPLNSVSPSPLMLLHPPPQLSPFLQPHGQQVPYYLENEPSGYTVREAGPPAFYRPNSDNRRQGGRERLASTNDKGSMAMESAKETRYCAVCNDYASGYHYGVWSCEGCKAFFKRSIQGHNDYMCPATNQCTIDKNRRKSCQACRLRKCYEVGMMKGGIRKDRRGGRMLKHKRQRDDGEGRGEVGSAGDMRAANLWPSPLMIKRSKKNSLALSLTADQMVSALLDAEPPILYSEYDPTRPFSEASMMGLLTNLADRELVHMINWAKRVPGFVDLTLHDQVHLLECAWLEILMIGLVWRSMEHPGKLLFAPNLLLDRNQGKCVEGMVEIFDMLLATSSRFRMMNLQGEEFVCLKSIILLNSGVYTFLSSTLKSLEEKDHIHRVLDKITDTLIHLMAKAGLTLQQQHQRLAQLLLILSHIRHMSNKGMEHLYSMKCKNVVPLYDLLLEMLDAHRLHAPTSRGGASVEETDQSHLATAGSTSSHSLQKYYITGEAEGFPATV
# Estrogen receptor (Homo sapiens) + Estrogen receptor beta (Homo sapiens), sequence (Q92731 whole entry, looked up, the tested form may be a part): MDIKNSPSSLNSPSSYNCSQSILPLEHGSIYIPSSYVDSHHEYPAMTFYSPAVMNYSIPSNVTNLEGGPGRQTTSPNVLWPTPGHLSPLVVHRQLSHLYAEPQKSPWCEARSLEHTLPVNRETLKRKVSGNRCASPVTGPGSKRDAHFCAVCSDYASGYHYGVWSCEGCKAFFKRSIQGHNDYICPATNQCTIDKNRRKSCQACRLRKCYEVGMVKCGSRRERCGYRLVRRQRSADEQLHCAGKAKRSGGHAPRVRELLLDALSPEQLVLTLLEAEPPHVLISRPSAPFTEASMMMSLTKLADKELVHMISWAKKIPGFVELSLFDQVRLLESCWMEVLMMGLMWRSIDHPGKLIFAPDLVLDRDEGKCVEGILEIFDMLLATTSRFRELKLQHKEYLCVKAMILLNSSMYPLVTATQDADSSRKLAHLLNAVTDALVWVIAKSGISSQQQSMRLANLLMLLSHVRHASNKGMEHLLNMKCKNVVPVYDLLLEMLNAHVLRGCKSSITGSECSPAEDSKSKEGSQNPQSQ
# Outline: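 HEK293T cells stably expressing a PCA pair of ERα LBD (aa 310-547) and ERβ LBD (aa 263-489) were dosed for 24 h. Fluorescence intensity increase versus DMSO vehicle was fitted as gain-of-signal.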
# [2] = target: Estrogen receptor beta (Homo sapiens) (UniProt Q92731); test: OT_ER_ERbERb_0480: Odyssey Thera (OT) 8-hour HEK293T Protein-Complementation Assay for Estrogen Receptor-beta/-beta Homodimer (AID 2283357);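 also: active means signal gain over DMSO baseline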
# Estrogen receptor beta (Homo sapiens), sequence (Q92731 whole entry, looked up, the tested form may be a part): as above
# Outline: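 Fluorescence intensity, nuclear for agonists and nuclear plus cytoplasmic for antagonists, was quantified by laser scanning cytometry versus vehicle after 8 h treatment. The cells were HEK293T stably carrying ER beta LBD fragment-complementation partners.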
# [3] = target: human Peroxisome Proliferator-activated Receptor alpha (PPARa), PPARA (gene 5465) (UniProt Q07869); test: NVS_NR_hPPARa: NovaScreen (NVS) Nuclear Receptor Binding Assay for human Peroxisome Proliferator-activated Receptor alpha (PPARa) (AID 2283359);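 also: activity means loss of TR-FRET signal versus DMSO baseline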
# Outline: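 Cell-free TR-FRET binding assay with extracted PPARα protein, read 1 h after dosing. Primary screen in duplicate at 25 uM, with actives retested in concentration series. Loss of signal versus DMSO.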
# [4] = target: Retinoic acid receptor alpha (Homo sapiens) (UniProt P10276); test: NVS_NR_hRAR_Antagonist: NovaScreen (NVS) Nuclear Receptor Binding Assay for human Retinoic Acid Alpha Receptor Antagonism (RAR) (AID 2283358)
# Retinoic acid receptor alpha (Homo sapiens), sequence (P10276 whole entry, looked up): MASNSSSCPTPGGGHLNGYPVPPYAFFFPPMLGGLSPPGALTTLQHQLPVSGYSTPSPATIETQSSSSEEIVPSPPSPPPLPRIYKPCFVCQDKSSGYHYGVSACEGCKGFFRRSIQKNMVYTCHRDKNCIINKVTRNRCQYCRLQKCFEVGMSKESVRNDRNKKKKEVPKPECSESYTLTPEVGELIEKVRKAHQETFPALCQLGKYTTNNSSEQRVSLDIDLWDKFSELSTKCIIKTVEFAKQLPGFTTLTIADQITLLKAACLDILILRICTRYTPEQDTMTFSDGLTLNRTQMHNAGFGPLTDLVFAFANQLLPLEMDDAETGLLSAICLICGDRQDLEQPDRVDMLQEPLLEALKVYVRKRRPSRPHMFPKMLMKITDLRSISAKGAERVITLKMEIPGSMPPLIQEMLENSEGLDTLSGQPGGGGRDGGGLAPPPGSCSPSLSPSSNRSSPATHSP
# Outline: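 Cell-free TR-FRET binding assay with extracted human RARalpha in antagonist mode, read 2 h after dosing. Loss of signal was fitted relative to DMSO; the primary screen used 25 uM in duplicate, with concentration series on follow-up.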
# PGR (gene 5241) = PGR (gene 5241) (UniProt P06401); test: NVS_NR_hPR: NovaScreen (NVS) Nuclear Receptor Binding Assay for human Progestron Receptor (PR) (AID 2283360);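 also: active means loss of bound radioligand signal versus DMSO baseline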
# PGR (gene 5241), sequence (P06401 whole entry, looked up): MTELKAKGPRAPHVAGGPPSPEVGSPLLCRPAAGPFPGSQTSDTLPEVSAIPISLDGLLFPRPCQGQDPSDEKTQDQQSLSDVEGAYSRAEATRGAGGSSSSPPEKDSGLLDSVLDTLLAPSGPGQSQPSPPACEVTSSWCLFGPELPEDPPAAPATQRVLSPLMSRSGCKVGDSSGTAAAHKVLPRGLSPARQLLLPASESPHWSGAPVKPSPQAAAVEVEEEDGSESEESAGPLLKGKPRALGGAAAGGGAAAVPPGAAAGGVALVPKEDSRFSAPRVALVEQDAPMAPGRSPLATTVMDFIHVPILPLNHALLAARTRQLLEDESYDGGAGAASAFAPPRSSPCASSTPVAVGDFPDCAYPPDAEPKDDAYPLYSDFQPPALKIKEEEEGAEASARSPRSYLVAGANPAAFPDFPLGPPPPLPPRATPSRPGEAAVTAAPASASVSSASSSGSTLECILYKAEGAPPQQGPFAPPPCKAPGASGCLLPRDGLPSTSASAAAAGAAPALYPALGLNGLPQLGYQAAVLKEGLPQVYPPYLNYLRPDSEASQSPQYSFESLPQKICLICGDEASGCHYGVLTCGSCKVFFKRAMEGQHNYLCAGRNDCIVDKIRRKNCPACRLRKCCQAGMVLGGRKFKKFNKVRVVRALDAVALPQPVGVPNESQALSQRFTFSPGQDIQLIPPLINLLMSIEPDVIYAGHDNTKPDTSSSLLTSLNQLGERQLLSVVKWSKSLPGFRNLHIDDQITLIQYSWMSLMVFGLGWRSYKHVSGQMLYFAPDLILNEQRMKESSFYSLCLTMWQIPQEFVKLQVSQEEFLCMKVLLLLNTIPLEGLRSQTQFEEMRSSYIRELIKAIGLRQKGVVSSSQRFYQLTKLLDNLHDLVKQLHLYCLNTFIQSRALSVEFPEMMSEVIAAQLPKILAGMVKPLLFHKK
# Outline: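 Radioligand competition binding on receptor extracted from T47D cells, read by scintillation counting 18 h after dosing. Loss of signal versus DMSO; primary screen in duplicate at 25 uM, actives followed in concentration series.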
# [5] = target: human Thyroid Receptor Alpha (TRa), THRA (gene 7067) (UniProt P10827); test: NVS_NR_hTRa_Antagonist: NovaScreen (NVS) Nuclear Receptor Binding Assay for human Thyroid Receptor Alpha Antagonism (TRa) (AID 2283362)
# human Thyroid Receptor Alpha (TRa), THRA (gene 7067), sequence (P10827 whole entry, looked up): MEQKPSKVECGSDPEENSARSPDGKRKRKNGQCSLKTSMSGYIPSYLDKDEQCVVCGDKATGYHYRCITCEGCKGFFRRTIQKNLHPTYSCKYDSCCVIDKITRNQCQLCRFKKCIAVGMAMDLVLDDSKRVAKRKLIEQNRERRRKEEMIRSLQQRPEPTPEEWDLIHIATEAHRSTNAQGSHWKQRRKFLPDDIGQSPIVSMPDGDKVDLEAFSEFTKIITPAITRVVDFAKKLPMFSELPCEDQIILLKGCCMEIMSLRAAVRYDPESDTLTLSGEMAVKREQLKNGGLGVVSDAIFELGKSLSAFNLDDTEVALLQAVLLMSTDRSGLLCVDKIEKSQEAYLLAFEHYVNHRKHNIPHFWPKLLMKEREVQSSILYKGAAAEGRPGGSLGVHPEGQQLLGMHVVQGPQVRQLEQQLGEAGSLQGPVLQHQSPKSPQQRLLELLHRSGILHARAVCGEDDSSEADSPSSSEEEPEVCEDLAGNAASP
# Outline: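 Cell-free binding assay on extracted receptor protein, read 1 h after chemical dosing by AlphaLISA chemiluminescence; loss of signal relative to DMSO baseline marks antagonism. Primary screen ran in duplicate at 25 uM, with concentration series for actives.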
# [6] = target: Glucocorticoid receptor (Homo sapiens) (UniProt P04150); test: NVS_NR_hGR: NovaScreen (NVS) Nuclear Receptor Binding Assay for human Glucocorticoid Receptor (GR) (AID 2283363)
# Glucocorticoid receptor (Homo sapiens), sequence (P04150 whole entry, looked up): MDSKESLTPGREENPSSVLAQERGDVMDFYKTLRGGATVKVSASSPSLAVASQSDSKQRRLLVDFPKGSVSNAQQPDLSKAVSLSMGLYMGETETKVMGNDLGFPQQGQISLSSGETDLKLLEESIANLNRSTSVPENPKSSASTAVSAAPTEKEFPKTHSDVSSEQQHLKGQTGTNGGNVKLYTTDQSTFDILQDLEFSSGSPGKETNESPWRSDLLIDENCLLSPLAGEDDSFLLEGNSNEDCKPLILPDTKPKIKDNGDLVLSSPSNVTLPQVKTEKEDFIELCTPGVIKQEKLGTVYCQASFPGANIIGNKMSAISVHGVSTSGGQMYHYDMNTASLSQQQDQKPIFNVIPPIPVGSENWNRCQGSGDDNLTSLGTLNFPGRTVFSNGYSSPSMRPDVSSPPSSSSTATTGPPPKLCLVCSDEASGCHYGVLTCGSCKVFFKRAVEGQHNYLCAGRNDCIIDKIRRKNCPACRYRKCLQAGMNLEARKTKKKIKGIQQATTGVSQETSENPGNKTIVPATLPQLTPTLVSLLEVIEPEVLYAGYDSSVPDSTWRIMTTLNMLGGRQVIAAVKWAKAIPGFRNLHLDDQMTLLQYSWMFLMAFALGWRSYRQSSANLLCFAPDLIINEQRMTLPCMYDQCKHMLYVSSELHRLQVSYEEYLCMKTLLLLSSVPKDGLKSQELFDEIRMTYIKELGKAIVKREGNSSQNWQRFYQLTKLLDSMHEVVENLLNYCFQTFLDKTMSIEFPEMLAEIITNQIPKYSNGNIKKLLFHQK
# Outline: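 Cell-free radioligand displacement assay on extracted human GR, read 16 h after dosing by filter-based scintillation counting. Screened in duplicate at 25 uM, then concentration series for actives; loss of signal versus DMSO baseline.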
# [7] = target: rat Androgen Receptor (AR), Ar (gene 24208) (UniProt P15207); test: NVS_NR_rAR: NovaScreen (NVS) Nuclear Receptor Binding Assay for rat Androgen Receptor (AR) (AID 2283366)
# rat Androgen Receptor (AR), Ar (gene 24208), sequence (P15207 whole entry, looked up): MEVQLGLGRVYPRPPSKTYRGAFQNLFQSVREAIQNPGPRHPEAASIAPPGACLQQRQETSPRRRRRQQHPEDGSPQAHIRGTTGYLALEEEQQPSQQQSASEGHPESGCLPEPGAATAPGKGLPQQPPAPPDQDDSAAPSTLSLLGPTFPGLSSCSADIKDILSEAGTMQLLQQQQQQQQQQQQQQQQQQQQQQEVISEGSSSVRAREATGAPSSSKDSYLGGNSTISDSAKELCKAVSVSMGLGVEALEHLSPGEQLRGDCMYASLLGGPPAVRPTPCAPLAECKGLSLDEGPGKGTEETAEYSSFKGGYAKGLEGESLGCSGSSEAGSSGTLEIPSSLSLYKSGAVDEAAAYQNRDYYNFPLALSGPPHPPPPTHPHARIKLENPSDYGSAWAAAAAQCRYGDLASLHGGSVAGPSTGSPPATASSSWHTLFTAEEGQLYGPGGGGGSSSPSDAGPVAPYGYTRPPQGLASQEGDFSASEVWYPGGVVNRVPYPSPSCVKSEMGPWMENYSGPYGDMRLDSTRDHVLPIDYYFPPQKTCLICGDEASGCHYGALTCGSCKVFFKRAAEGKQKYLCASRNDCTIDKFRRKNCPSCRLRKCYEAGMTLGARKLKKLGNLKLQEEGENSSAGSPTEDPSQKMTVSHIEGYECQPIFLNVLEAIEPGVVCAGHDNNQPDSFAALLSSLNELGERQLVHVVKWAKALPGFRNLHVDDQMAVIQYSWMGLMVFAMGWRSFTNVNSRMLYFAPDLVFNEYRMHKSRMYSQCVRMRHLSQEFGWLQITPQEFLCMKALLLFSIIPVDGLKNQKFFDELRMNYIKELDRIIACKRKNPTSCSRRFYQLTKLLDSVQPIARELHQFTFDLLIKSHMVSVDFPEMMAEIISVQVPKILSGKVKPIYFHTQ
# Protocol: NVS_NR_rAR is a biochemical, single-readout assay that uses extracted gene-proteins from Testosterone pre-treated rat prostate in a tissue-based cell-free assay. Measurements were taken 18 hours after chemical dosing in a 96-well plate.NVS_NR_rAR is one of one assay component(s) measured or calculated from the NVS_NR_rAR assay. It is designed to make measurements of radioligand binding, a form of binding reporter, as detected with scintillation counting signals by Filter-based radiodetection technology.Data from the assay component NVS_NR_rAR was analyzed into 1 assay endpoint. This assay endpoint, NVS_NR_rAR, was analyzed in the positive analysis fitting direction relative to DMSO as the negative control and baseline of activity. Using a type of binding reporter, loss-of-signal activity can be used to understand changes in the binding as they relate to the gene Ar. Furthermore, this assay endpoint can be referred to as a primary readout, because the performed assay has only produced 1 assay endpoint. To generalize the intended target to other relatable targets, this assay endpoint is annotated to the nuclear receptor intended target family, where the subfamily is steroidal.
# Binding assays used specific radioligands (tritiated, iodinated) with non-radioactive competitive displacement ligands in agonist or antagonist protocols (as indicated) and various reference compounds and inhibitors to titrate specific binding to receptors and transporters. Most enzyme assays (CYPs, kinases, phosphatases, proteases, HDACs) used recombinant protein and specific substrates (fluorescence mostly, some colorimetric and radioactive) and inhibitors, followed by a biochemical separation of substrate and product. All assays for the biochemical HTS were initially run in duplicate at a single concentration (10 uM for CYP450 assays and 25 uM for all others). […] Each assay was run with positive and negative controls, and concurrent controls on every plate. The follow-up (secondary) screen tested active chemical-pairs in concentration series, as well as a few additional assays not tested in the primary screen, some selected negative inactives, and several cases re-run in the concentration series for confirmatory purposes.
# [8] = target: Retinoic acid receptor alpha (Homo sapiens) (UniProt P10276); test: NVS_NR_hRARa_Agonist: NovaScreen (NVS) Nuclear Receptor Binding Assay for human Retinoic Acid Alpha Receptor Agonism (RAR) (AID 2283361)
# Outline: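 Cell-free TR-FRET binding readout with extracted receptor protein, read 2 hours after dosing; gain-of-signal fitted relative to DMSO. Screened in duplicate at 25 uM, actives then run in concentration-response.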
# [9] = target: Nuclear receptor subfamily 1 group I member 2 (Homo sapiens) (UniProt O75469); test: NVS_NR_hPXR: NovaScreen (NVS) Nuclear Receptor Binding Assay for human Pregnane X Receptor (PXR) (AID 2283365);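 also: a drop in FRET signal versus DMSO baseline means the compound binds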
# Outline: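 Cell-free binding assay with extracted human PXR protein, read by TR-FRET 2 h after dosing; loss of signal relative to DMSO baseline indicates binding. Primary screen at 25 uM in duplicate, actives retested in concentration series.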
structure (smiles),measurement,setting,value
CCc1ccc(CCOc2ccc(CC3SC(=O)NC3=O)cc2)nc1 (stereo not given),outcome,[1],inactive
same,outcome,[2],inactive
same,outcome,[3],inactive
CN(C)C=O,outcome,[1],inactive
same,outcome,[2],inactive
CCCCCCCCCCCCc1ccccc1S(=O)(=O)O,outcome,[1],inactive
same,outcome,[2],inactive
same,AC50,[4],19 µM (active)
same,AC50,PGR (gene 5241),15.1 µM (active)
same,outcome,[5],inactive
same,AC50,[6],2.47 µM (active)
same,AC50,[7],3.66 µM (active)
CC(C)(C)c1ccc(O)c(C(C)(C)C)c1,outcome,[1],inactive
same,outcome,[2],inactive
same,outcome,[3],inactive
same,outcome,[5],inactive
c1ccc2c(c1)Cc1ccccc1-2,outcome,[1],inactive
same,outcome,[2],inactive
same,outcome,[4],inactive
same,outcome,PGR (gene 5241),inactive
CCCCCCCCOC(=O)CCCCCCCCC(=O)OCCCCCCCC,outcome,[1],inactive
same,outcome,[2],inactive
same,outcome,[3],inactive
OCCC(F)(F)C(F)(F)C(F)(F)C(F)(F)C(F)(F)C(F)(F)F,outcome,[1],inactive
same,outcome,[2],inactive
Oc1cccc(O)c1,AC50,[1],32.1 µM (active)
same,outcome,[2],inactive
O=C(O)Cc1cc(I)c(Oc2cc(I)c(O)c(I)c2)c(I)c1,outcome,[1],inactive
same,outcome,[2],inactive
same,outcome,[4],inactive
same,outcome,[3],inactive
same,AC50,[6],5.56 µM (active) and 109 nM (active)
CN1CCC[C@H]1c1cccnc1,outcome,[1],inactive
same,outcome,[2],inactive
CCCCC(CC)COC(=O)CCCCC(=O)OCc1ccccc1 (stereo not given),outcome,[1],inactive
same,outcome,[2],inactive
Cc1cc(CCN2CCN(c3nsc4ccccc34)CC2)cc2c1NC(=O)CC2(C)C,outcome,[1],inactive
same,outcome,[2],inactive
same,AC50,PGR (gene 5241),36 µM (active)
N#C[C@@H]1CC(F)(F)CN1C(=O)CNC1CC2CCC(C1)N2c1ncccn1 (stereo not given in full),outcome,[1],inactive
same,outcome,[2],inactive
same,outcome,[4],inactive
CCCCCCCCC(=O)O,outcome,[1],inactive
CC(C)(C)CC(C)(C)c1ccc(O)c(-n2nc3ccccc3n2)c1,outcome,[1],inactive
same,outcome,[2],inactive
CCc1nn(C2CCCCC2)c2cc(C3(C#N)CCC(C(=O)O)CC3)ccc12 (stereo not given),outcome,[1],inactive
same,outcome,[2],inactive
OC1CCC(C2CCCCC2)CC1 (stereo not given),AC50,[1],60.7 µM (active) and 64.1 µM (active) and 59.4 µM (active)
same,outcome,[1],inactive
same,AC50,[2],25.6 µM (active) and 31.9 µM (active) and 26.9 µM (active)
same,outcome,[2],inactive
same,outcome,[3],inactive
same,outcome,[8],inactive
CC(=O)CC(C)(C)O,outcome,[1],inactive
same,outcome,[2],inactive
COc1ccc([N+](=O)[O-])cc1N,outcome,[1],inactive
same,outcome,[2],inactive
CCCCCCCCCCCCCCCS(=O)(=O)Oc1ccccc1,outcome,[1],inactive
same,outcome,[2],inactive
CC(C)(C)c1cc(C(C)(C)C)c(O)c(C(C)(C)C)c1,AC50,[1],73.3 µM (active)
same,AC50,[2],29.3 µM (active)
same,outcome,[3],inactive
CCCCCCCCCCCCN1CCCC1=O,outcome,[1],inactive
same,outcome,[2],inactive
CCCOC(=O)c1ccc(O)cc1,AC50,[1],15.5 µM (active)
same,AC50,[2],7.31 µM (active)
same,outcome,[3],inactive
OCCC(F)(F)C(F)(F)C(F)(F)C(F)(F)C(F)(F)C(F)(F)C(F)(F)C(F)(F)F,outcome,[1],inactive
same,outcome,[2],inactive
C#C[C@]1(O)CC[C@H]2[C@@H]3CCC4=CC(=O)CC[C@@H]4[C@H]3CC[C@@]21C,outcome,[1],inactive
same,AC50,[2],25.7 µM (active) and 31.6 µM (active) and 17.8 µM (active)
same,outcome,[2],inactive
same,outcome,[8],inactive
same,outcome,[5],inactive
same,outcome,[9],inactive
CCCCCCC(=O)O,outcome,[1],inactive
same,outcome,[2],inactive
same,outcome,PGR (gene 5241),inactive
NC(=O)N1C(=O)C(C(=O)c2cc(Cl)cs2)c2cc(F)c(Cl)cc21 (stereo not given),outcome,[1],inactive
same,outcome,[2],inactive
same,outcome,[3],inactive
same,AC50,[6],19.6 µM (active)
same,AC50,[7],6.36 µM (active)
CCCCCCCC(=O)O,AC50,[1],17.1 µM (active)
same,AC50,[2],50 µM (active)
same,AC50,[3],4.38 µM (active)
same,outcome,PGR (gene 5241),inactive
same,outcome,[9],inactive
CCOC(=O)CC(O)(CC(=O)OCC)C(=O)OCC,outcome,[2],inactive
same,outcome,[3],inactive
Cc1cc(C)c(O)c(C)c1,outcome,[3],inactive
CC(=O)NC1(c2cccc(F)c2)CCN(CC[C@@]2(c3ccc(Cl)c(Cl)c3)CN(c3ccccc3)C(=O)CO2)CC1,AC50,[5],20.8 µM (active)
same,outcome,[6],inactive
COC(=O)CCCCC(=O)OC,outcome,PGR (gene 5241),inactive
C=C(C)C(=O)OCCC(F)(F)C(F)(F)C(F)(F)C(F)(F)C(F)(F)C(F)(F)F,outcome,[1],inactive
same,outcome,[2],inactive
same,outcome,PGR (gene 5241),inactive
O=c1c(-c2ccc(O)cc2)coc2cc(O)ccc12,AC50,[8],1.06 µM (active) and 6.6 µM (active)
same,outcome,[8],inactive
same,outcome,[7],inactive
CCN(CC)CCNc1ccc(CNC=O)c2sc3ccc(OC)cc3c(=O)c12,outcome,[2],inactive
same,AC50,[8],8.9 µM (active)
same,AC50,[5],15.1 µM (active)
same,outcome,[6],inactive
CCCOc1sc(C(=O)N2CCC(c3cc(CN)ccc3F)CC2)c(C)c1Br,outcome,PGR (gene 5241),inactive
same,AC50,[6],15 µM (active)
same,AC50,[7],13.6 µM (active)
C[C@@H]1C[C@H]2[C@@H]3CCC4=CC(=O)C=C[C@]4(C)[C@@]3(F)[C@@H](O)C[C@]2(C)[C@@]1(O)C(=O)COP(=O)(O)O,outcome,[1],inactive
same,outcome,[2],inactive
same,outcome,[6],inactive
